We go through 8 compounds from PubChem BioAssay (NCATS).

Molecules are shown by their SMILES. A number with no mark means an inactive call. Records with an inconclusive call do not appear. Active and inactive are the calls of the source. Unless noted, calls come from the whole dose curve; as a rule, active = well fitted curve in either direction with a large enough effect (not every such curve was filed as active); inconclusive = small, poorly fitted or top-dose-only effect, or another doubt; inactive = flat fitted curve, though single readings scatter.

For assay [1], the target named is Lysosomal acid glucosylceramidase (Homo sapiens) (UniProt P04062). Put plainly: Glucocerebrosidase-p2 (AID 348; in the data active = potency below about 10 µM; note: potency is the fitted concentration of half-maximal effect). Conditions: purified GBA, blue fluorogenic substrate, 40 min. The method, boiled down: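 Normal human glucocerebrosidase (0.2 nM) with blue fluorogenic substrate (80 uM final) in citrate/phosphate pH 5.9 with 10mM sodium taurocholate, 0.01% tween-20; 40 min RT, NaOH/glycine stop; fluorescence Ex 365/Em 440; AC50 from a titration from 0.6 nM upwards.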

A short description of assay [2]: AP1 Signaling Pathway (AID 357).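 Note: ME-180 reporter cells stimulated with EGF at its EC50 level; % is set by controls: 0 for no effect and ±100 for the full control effect.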 Conditions: ME-180 AP-1-bla reporter, EGF-induced, beta-lactamase ratio, 5 h; at 7.69 µM (top of the series) unless noted. Put shortly: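 First, ME-180 AP-1-bla cells were cultured overnight at 37 °C in low-serum Opti-MEM. Next, titrated compounds with EC50 EGF were incubated 5 hours. Finally, CCF4 was added for 2.5 hours and the 460/530 nm ratio recorded.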

Assay [3] concerns the target Cytochrome P450 1A2 (Homo sapiens) (UniProt P05177). Description: p450-cyp1a2 (AID 410; calls by dose curve; note: potency is the fitted concentration of half-maximal effect). The settings on record: recombinant CYP1A2, luciferin-ME demethylation, luminescence; series mostly up to 57 µM. The method, boiled down:
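20nM CYP1A2, 100uM Luciferin-ME (=Km), 100mM KPO4; cpd 10 min RT; +NADPH regen, 60 min RT; stop/detect 20 min; luminescence. Normalized to furafylline 57 uM = full inhibition.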

A short description of assay [4]: NFAT Signaling Pathway (AID 444).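 Note: carbachol stimulus at about its EC50 of 1 µM final; % is set by controls: 0 for no effect and ±100 for the full control effect.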 The settings on record: Jurkat NFAT-bla M1, carbachol, beta-lactamase ratio, 5 h; at 7.69 µM (top of the series) unless noted. Put shortly:
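Jurkat cells with NFAT-driven β-lactamase reporter and co-expressed M1 receptor, stimulated with carbachol (final 1 uM, ~EC50), compound titration, 5 h at 37 °C. CCF4 loaded 1 h at RT; 460/530 nm ratio gave %activity and AC50.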

Assay [5] is described as follows: Stat Signaling Pathway (AID 446).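 Note: ME-180 cervical cancer cells given 40 pM IL-6 alongside compound; SIE-controlled beta-lactamase reporter measured as 460/530 nm FRET emission ratio; % is set by controls: 0 for no effect and ±100 for the full control effect.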 Conditions: ME-180 (cervical carcinoma) SIE beta-lactamase reporter, IL-6 stimulated, 5 h; at 7.69 µM (top of the series) unless noted. The method, boiled down: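 Normalization used AC90 stimulation (300 pM IL-6) and AC90 inhibition (125 nM pan-JAK inhibitor at 40 pM IL-6). The underlying signal is SIE-driven beta-lactamase in ME-180 cells after 5 h IL-6 exposure with compound.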

The target of assay [6] is Glucocorticoid receptor (Homo sapiens) (UniProt P04150). Put plainly: GR-GFP Redistribution (AID 450;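 active = compounds whose dose series gives a full or clear partial fitted curve of increased nuclear translocation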; note: potency is the fitted concentration of half-maximal effect). Conditions: U2OS GR-GFP nuclear translocation, laser cytometry, 2 h.
For assay [7] the target is unchanged. Description: GR-EFC Redistribution (AID 451; calls by dose curve; note: potency is the fitted concentration of half-maximal effect). The settings on record: CHO-K1 GR-EFC translocation, beta-gal luminescence, 2 h. The method, boiled down: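 CHO-K1 cells expressing nuclear EA and GR-ED fragments of b-gal; compounds titrated up to 46 uM final, 2 h at 37 C. GR nuclear translocation read as complemented b-gal luminescence after 1 h RT detection.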

For assay [8], the target named is Mitogen-activated protein kinase 10 (Mus musculus) (UniProt Q61831). Description: JNK3 AlphaScreen Assay (AID 530).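 Note: kinase came from lysate of stimulated human HepG2 cells; signal reports phosphorylation of biotinylated GST-cJun 1-79 at Ser73 with 10 µM ATP; % is set by controls: 0 for no effect and ±100 for the full control effect.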 The settings on record: JNK3 lysate, c-Jun phosphorylation; series mostly up to 57.1 µM. The method, boiled down:
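HepG2 lysate (IL-1b/TNFa pre-activated) + biotin-GST-cJun 1-79 + anti-pSer73 cJun; cpd titration, 15 min RT; ATP 10 uM start; Tris pH 7.6, MgCl2, DTT, vanadate; beads in EDTA buffer; AlphaScreen.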
Background: Bead proximity is the source of the signal in Alpha formats.

The target of assay [9] is 3',5'-cyclic-AMP phosphodiesterase 4B (Homo sapiens) (UniProt Q07343). Description: qHTS Assay for Inhibitors of PDE-IV (AID 607; active = well fitted activation curve with a large enough effect in the main read-out, with a control signal flat, not every such curve was filed as active; note: % of control where 0% means no effect). The settings on record: HEK293 ACTOne CNG channel cells, membrane potential fluorescence; series mostly up to 22.9 µM. Put shortly: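 HEK293 ACTOne cells with CNG channel (1000/well), endogenous PDE4; membrane potential dye, compounds up to 22.9 uM final. Fluorescence Ex 535/Em 590; RO 20-1724 (100 uM final) as reference.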

Assay [10] is described as follows: Primary qHTS for small molecule stabilizers of the endoplasmic reticulum resident proteome: Secreted ER Calcium Modulated Protein (SERCaMP) assay (AID 1508630; active = well fitted curve in the direction sought with a large enough effect; an effect the other way counts as inactive or inconclusive; note: % is set by controls: 0 for no effect and ±100 for the full control effect). The settings on record: SH-SY5Y GLuc-SERCaMP (Gaussia luciferase released on ER calcium loss) secretion, thapsigargin, luminescence; series mostly up to 38.4 µM. The method, boiled down:
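The SH-SY5Y reporter protocol was run at 3 concentrations up to 38.3 uM (primary) or 11 concentrations (follow-up): 16 h compound, 100 nM thapsigargin for 4 h, then extracellular luciferase luminescence.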

In assay [11] the target is Cytochrome P450 3A4 (Homo sapiens) (UniProt P08684). Put plainly: qHTS Assay for Activators of Cytochrome P450 3A4 (AID 885; active = well fitted curve in the direction sought with a large enough effect; an effect the other way counts as inactive or inconclusive; note: nearly all actives have a fitted effect of over 65% in size). The settings on record: recombinant CYP3A4, Luciferin-PPXE luminescence, 60 min; series mostly up to 57.1 µM. The method, boiled down: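 Human CYP3A4 dealkylates Luciferin-PPXE to luciferin, which luciferase detection converts to light. Substrate was at its KM (25uM), buffer 200mM KPO4, reaction 60 min at RT.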
In general terms: In qHTS, concentration-response curves come from the screen itself.

Chain of 3',5'-cyclic-AMP phosphodiesterase 4B (Homo sapiens) (Q07343 whole entry, looked up): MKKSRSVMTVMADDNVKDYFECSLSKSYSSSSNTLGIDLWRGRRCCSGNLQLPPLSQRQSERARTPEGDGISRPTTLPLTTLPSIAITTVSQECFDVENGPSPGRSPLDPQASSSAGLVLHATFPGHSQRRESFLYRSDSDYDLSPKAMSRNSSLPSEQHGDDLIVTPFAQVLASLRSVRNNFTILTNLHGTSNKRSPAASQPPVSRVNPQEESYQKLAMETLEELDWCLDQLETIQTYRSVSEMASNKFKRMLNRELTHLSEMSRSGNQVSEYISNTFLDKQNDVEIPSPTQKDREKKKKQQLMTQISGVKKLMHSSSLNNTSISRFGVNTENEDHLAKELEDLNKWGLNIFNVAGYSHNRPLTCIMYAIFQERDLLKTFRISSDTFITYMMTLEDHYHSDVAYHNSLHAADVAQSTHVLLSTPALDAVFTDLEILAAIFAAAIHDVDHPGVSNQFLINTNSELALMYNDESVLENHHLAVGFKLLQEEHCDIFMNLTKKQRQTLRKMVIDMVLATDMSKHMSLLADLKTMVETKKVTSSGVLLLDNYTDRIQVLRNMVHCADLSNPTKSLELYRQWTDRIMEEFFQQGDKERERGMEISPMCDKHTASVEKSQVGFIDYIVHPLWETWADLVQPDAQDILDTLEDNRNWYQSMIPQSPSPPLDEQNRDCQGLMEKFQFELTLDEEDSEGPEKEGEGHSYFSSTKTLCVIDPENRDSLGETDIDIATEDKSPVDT
Chain of Cytochrome P450 1A2 (Homo sapiens) (P05177 whole entry, looked up): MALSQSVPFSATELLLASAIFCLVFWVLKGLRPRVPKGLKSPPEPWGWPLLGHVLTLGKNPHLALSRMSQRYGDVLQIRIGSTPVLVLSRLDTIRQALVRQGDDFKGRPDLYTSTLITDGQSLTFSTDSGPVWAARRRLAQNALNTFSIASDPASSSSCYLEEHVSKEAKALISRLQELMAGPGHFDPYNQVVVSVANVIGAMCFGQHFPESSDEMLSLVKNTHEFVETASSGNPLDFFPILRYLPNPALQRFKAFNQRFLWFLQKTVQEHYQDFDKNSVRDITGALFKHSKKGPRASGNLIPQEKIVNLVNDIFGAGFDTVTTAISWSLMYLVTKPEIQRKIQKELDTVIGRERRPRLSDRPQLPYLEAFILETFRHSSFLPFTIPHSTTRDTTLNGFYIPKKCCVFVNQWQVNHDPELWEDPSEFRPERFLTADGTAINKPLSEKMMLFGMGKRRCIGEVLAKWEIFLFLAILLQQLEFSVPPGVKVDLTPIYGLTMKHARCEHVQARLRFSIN
Chain of Lysosomal acid glucosylceramidase (Homo sapiens) (P04062 whole entry, looked up): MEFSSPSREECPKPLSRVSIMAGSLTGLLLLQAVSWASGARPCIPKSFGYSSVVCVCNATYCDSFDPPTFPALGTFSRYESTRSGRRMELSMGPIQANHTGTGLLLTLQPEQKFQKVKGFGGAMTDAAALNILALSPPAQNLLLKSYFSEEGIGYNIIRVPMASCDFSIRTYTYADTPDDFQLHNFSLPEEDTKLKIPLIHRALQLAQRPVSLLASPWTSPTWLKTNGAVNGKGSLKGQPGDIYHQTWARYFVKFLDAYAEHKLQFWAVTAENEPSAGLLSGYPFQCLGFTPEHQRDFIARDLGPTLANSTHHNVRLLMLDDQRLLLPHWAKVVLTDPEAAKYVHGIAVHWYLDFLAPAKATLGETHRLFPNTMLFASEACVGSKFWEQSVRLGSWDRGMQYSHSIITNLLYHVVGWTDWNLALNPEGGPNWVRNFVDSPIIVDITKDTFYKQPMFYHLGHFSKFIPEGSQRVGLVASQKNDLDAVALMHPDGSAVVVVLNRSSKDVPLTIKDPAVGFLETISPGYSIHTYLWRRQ
Chain of Glucocorticoid receptor (Homo sapiens) (P04150 whole entry, looked up, the tested form may be a part): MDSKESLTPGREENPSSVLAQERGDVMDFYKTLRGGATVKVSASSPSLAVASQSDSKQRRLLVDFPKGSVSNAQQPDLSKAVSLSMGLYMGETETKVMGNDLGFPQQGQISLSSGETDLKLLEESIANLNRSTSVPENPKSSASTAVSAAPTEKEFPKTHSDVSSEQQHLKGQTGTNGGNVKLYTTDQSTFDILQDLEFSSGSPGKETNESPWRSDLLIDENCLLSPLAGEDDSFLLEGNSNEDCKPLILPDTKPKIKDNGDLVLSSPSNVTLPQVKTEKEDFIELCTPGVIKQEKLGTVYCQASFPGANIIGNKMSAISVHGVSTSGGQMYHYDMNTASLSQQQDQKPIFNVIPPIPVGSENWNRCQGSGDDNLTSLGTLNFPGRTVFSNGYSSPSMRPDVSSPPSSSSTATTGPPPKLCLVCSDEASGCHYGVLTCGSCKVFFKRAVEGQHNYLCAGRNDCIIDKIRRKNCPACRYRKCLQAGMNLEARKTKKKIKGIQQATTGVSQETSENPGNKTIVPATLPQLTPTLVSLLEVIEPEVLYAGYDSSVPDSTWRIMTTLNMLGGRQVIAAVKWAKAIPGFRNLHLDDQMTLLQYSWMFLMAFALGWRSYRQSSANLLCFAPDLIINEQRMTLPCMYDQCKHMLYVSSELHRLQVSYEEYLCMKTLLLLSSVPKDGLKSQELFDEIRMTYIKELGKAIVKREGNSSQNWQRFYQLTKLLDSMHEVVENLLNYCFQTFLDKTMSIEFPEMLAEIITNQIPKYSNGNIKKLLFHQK
Chain of Cytochrome P450 3A4 (Homo sapiens) (P08684 whole entry, looked up): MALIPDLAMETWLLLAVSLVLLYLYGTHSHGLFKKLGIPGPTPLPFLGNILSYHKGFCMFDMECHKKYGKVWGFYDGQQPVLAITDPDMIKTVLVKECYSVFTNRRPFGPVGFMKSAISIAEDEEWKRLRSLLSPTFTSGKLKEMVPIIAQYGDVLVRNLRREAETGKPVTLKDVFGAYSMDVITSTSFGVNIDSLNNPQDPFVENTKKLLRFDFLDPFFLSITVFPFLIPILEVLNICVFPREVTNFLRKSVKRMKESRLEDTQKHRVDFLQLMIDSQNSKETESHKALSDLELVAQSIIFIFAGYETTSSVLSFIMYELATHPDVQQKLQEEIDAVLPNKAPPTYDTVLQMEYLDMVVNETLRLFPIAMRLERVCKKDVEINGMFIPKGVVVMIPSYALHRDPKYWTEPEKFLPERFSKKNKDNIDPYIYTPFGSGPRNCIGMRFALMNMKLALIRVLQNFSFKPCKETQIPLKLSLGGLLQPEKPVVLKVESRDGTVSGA

As to `N#Cc1cccc(-c2nc3cnc(Nc4ccccc4)nc3n(C[C@H]3CCCO3)c2=O)c1`, the Potency was more than 11.4 µM in assay [1], 2 µM (active) in assay [3], more than 9.22 µM in assay [6] and more than 46 µM in [7]. For the same compound, the activity change, negative = inhibition in assay [2] is -18.6%; in assay [4], -9.05%. The activity, negative = inhibition in assay [5] was -7.94%. In addition, the Potency result in [8] and in [9] was “inactive” in each case. Besides, the outcome in [10] was inactive.

Regarding `COc1ccc(-n2c(=O)c(C)nc3cnc(Nc4ccccc4)nc32)cc1`, the Potency in assay [1] was more than 11.4 µM; in assay [3], 5.01 µM (active); in [6], more than 9.22 µM; in assay [7], more than 46 µM. The activity change, negative = inhibition in assay [2] is -25%; in assay [4] it was 0.929%. Also, in assay [5], the activity, negative = inhibition is -5.94%. The Potency result in [8], in assay [9] and in assay [11] was “inactive” throughout. For the same compound, the outcome in assay [10] was inactive.

In the case of `O=C(c1ccco1)N1CCC[C@@]2(CCN(c3cccc(-c4ccccc4)c3)C2)C1`, the Potency in [1] was more than 11.4 µM; in [3], 15.8 µM (active); in assay [7] it was more than 46 µM. Besides, the activity change, negative = inhibition in assay [2] was -1.52%; in [4], -22.9%. For the same compound, the activity, negative = inhibition in assay [5] was 3.03%. In addition, the outcome in [10] was inactive.

On to `O=C(c1cnccn1)N1CCC2(CCCN(c3ncccn3)C2)CC1`, for which the Potency in assay [1] was more than 11.4 µM; in [7], more than 46 µM. The activity change, negative = inhibition was -8.6% in [2] and 13.2% in [4]. Further, the Potency entry in assay [3], in [8] and in [9] was “inactive” each time. The activity, negative = inhibition in assay [5] is -0.387%. The result in [10] was inactive.

Turning to `CC(=O)N1CCC2(CC1)CCN(c1cccc(-c3ccccc3)c1)CC2`, the Potency was more than 11.4 µM in [1], 3.98 µM (active) in assay [3] and more than 46 µM in assay [7]. For the same compound, the activity change, negative = inhibition in assay [2] was -13.2%; in assay [4], 16.7%. Further, the activity, negative = inhibition in assay [5] is 18.6%. Also, the Potency result in assay [8] and in assay [9] was “inactive” throughout. For the same compound, the result in assay [10] was inactive.

As to `Cc1noc(C)c1C(=O)N1CCC2(CCN(Cc3nccs3)CC2)CC1`, the Potency in assay [1] is more than 11.4 µM; in assay [3], 12.6 µM (active); in assay [7] it was more than 46 µM. Further, the activity change, negative = inhibition in assay [2] was 11.4%; in [4] it was -0.611%. For the same compound, the activity, negative = inhibition in [5] was 11.5%. In addition, the Potency result in [8] and in assay [9] was “inactive” each time. For the same compound, the outcome in assay [10] was inactive.

Take `COCC(=O)N1CCC2(CCCN(C(=O)Nc3cccc(C#N)c3)C2)CC1`: the figures for the Potency in [1] and in assay [7] were more than 11.4 µM and more than 46 µM, respectively. In addition, the values for the activity change, negative = inhibition in assay [2] and in [4] were -3.42% and -3.66%, respectively. Moreover, the Potency entry in [3], in [8] and in assay [9] was “inactive” each time. Besides, the activity, negative = inhibition in assay [5] is -1.02%. For the same compound, the outcome in assay [10] was inactive.

In the case of `COc1cccc(Nc2ncc3nc(CCc4ccccc4)c(=O)n(CCC#N)c3n2)c1`, the Potency in [1] was more than 11.4 µM; in assay [6], more than 9.22 µM; in assay [7], more than 46 µM. Besides, the values for the activity change, negative = inhibition in [2] and in assay [4] were -11.6% and -14.1%, respectively. Further, the Potency result in [3], in [8] and in assay [11] was “inactive” throughout. Moreover, in assay [5], the activity, negative = inhibition was -2.69%. Moreover, the outcome in [10] was inactive.
